# According to PubChem BioAssay (NCATS):
# Inconclusive results are not listed. Entries that show only a call come without a potency. A number with no mark means an inactive call. Calls of active or inactive are those of the source. Calls follow the shape of the dose curve; as a rule, active = well fitted curve in the direction sought with a large enough effect; inconclusive = small, poorly fitted or top-dose-only effect, or another doubt; inactive = no such curve, though single readings can be large; an effect the other way counts as inactive or inconclusive.
# Tests used:
# [1] = test system: PA-1; assay: Primary qHTS to identify gynecologic anti-cancer compounds using libraries of approved drugs and bioactive compounds (AID 1345084); details: Gynecologic cancer cell panel viability, ATPlite luminescence, 48 h; series mostly up to 57.5 µM; also: nearly all actives have a fitted effect of over 55% in size
# Summary of the method: (§1)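 48 h compound exposure at 37 C, 5% CO2; five-point qHTS. ATPlite luminescence readout of cell ATP.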
# [2] = test system: Tov112D; assay: as above; details: Gynecologic cancer cell panel viability, ATPlite luminescence, 48 h; series mostly up to 57.5 µM
# Summary of the method: as §1
# [3] = test system: Tov-21-G; assay: as above; details: Gynecologic cancer cell panel viability, ATPlite luminescence, 48 h; series mostly up to 57.5 µM
# Summary of the method: as §1
# [4] = test system: SKOV3; assay: as above; details: Gynecologic cancer cell panel viability, ATPlite luminescence, 48 h; series mostly up to 57.5 µM
# Summary of the method: as §1
# [5] = qHTS assay to identify inhibitors of the type 1 interferon - major histocompatibility complex class I in skeletal muscle: Counter screen cell viability and HiBit confirmation (AID 1347412); details: iHSKM muscle cells + IFN-b, HiBiT or CellTiter-Glo, 24 h; HiBiT; also: nearly all actives have a fitted effect of over 60% in size
# Summary of the method: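 Myoblasts (C25cl48, HLA-B HiBiT) seeded in medium without dexamethasone, IFN-b 4 ng/ml added except unstimulated columns; 1 hr later compounds pinned (12-pt 1:3, top 46 uM final). Incubated 24 hrs, lysed 10 min, luminescence measured.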
# Potency is read from the fitted curve at half-maximal effect.
structure (smiles),measurement,setting,value
CCn1c(-c2nonc2N)nc2c(C#CC(C)(C)O)ncc(OCC3CCCNC3)c21 (stereo not given),Potency,[1],28.2 µM (active)
same,Potency,[2],inactive
C/C1=C\CCC2=CC(OC2=O)C(C)(C)/C=C/C1=O (stereo not given),Potency,[1],31.6 µM (active)
same,Potency,[2],inactive
CC(C)(O)C(=O)N1CCN(c2ccc(C(F)(F)F)c(C3=C(c4c[nH]c5ccccc45)C(=O)NC3=O)c2)CC1,Potency,[1],inactive
same,Potency,[3],inactive
same,Potency,[2],inactive
Cc1ccc(S(=O)(=O)NCc2ccc(C(=O)NCCN(Cc3ccccc3)C(C)C)cc2)cc1,Potency,[1],inactive
same,Potency,[3],inactive
same,Potency,[2],inactive
Cn1cc(-c2ccc(S(=O)(=O)n3ccc(/C=C/C(=O)Nc4ccccc4N)c3)cc2)cn1,Potency,[1],7.08 µM (active)
same,Potency,[2],4.47 µM (active)
CC(C)(C)Sc1c(CC(C)(C)C(=O)O)n(Cc2ccc(Cl)cc2)c2ccc(OCc3ccc4ccccc4n3)cc12,Potency,[1],inactive
same,Potency,[3],inactive
same,Potency,[2],inactive
COc1ccccc1C(=O)Nc1cc2c(cc1N1CCCC1)n(C)c(=O)n2C,Potency,[1],inactive
same,Potency,[3],inactive
same,Potency,[2],inactive
C=C1C(=O)O[C@@H]2C[C@]3(C)[C@@H](CCC(C)O)[C@@H]3C[C@H]12 (stereo not given in full),Potency,[1],inactive
same,Potency,[2],inactive
CCC(CC)C(c1ccc(Nc2nc3ccccc3s2)cc1)n1cncn1 (stereo not given),Potency,[1],22.4 µM (active)
same,Potency,[2],22.4 µM (active)
COc1ccccc1S(=O)(=O)Nc1ccc2c(c1)CN(C)C(=O)N2,Potency,[1],inactive
same,Potency,[2],inactive
CCn1c(=O)c(-c2ccc(Cl)cc2Cl)cc2cnc(Nc3ccc(N4CCNCC4)c(F)c3)nc21,Potency,[1],inactive
same,Potency,[2],inactive
Cn1cc(-c2ccc3c(c2)CCN3C(=O)Cc2cccc(C(F)(F)F)c2)c2c(N)ncnc21,Potency,[1],inactive
same,Potency,[2],inactive
C=C1CC[C@@H]2[C@](C)(CO)[C@H](O)CC[C@@]2(C)[C@@H]1CC(=O)C1=CCOC1=O,Potency,[4],inactive
CS/C=C/C(=O)O[C@@H]1CCC2=CC(=O)C(=C(C)C)C[C@]2(C)[C@H]1C,Potency,[1],inactive
same,Potency,[3],inactive
same,Potency,[2],inactive
CC(=O)C=C=C1C(C)(C)CC(O)CC1(C)O[C@@H]1O[C@H](CO[C@H]2OC[C@](O)(CO)[C@H]2O)[C@@H](O)[C@H](O)[C@H]1O (stereo not given in full),Potency,[1],inactive
same,Potency,[3],inactive
same,Potency,[2],inactive
O=C(Nc1nc2cc(C(F)(F)F)cc(NC3CC3)n2n1)c1cccnc1,Potency,[1],7.08 µM (active)
same,Potency,[2],7.94 µM (active)
C=CC(=O)Nc1cccc(Nc2nc(Nc3ccc(NC4CN(CCF)C4)cc3OC)ncc2C(F)(F)F)c1,Potency,[4],12.6 µM (active)
C=C1C(=O)OC2/C=C(\C)CC3C=C(CC/C=C(\C)CCC12)C(=O)O3 (stereo not given),Potency,[1],inactive
same,Potency,[2],inactive
COc1cccc(-c2cc(F)ccc2C2Cc3nc(N)nc(C)c3C(=O)N2)n1 (stereo not given),Potency,[1],0.355 µM (active)
same,Potency,[3],0.282 µM (active)
same,Potency,[5],0.0222 µM (active)
CNS(=O)(=O)c1ccccc1Nc1nc(Nc2ccc(N3CCN(C)CC3)cc2OC)ncc1Br,Potency,[1],2 µM (active)
same,Potency,[2],12.6 µM (active)
COc1ccc(NC(=O)c2ccc(-c3ccc(C(=N)N)cc3C)cc2)cc1N1CCN(C)CC1,Potency,[1],inactive
same,Potency,[3],inactive
same,Potency,[2],inactive
COc1cc(F)c(F)c(Nc2ccc(I)cc2F)c1NS(=O)(=O)C1(CC(O)CO)CC1 (stereo not given),Potency,[1],inactive
same,Potency,[2],inactive
COc1cc2c(Nc3cc(F)c(Cl)c(Cl)c3)ncnc2cc1OCC1CCCN(C)CCC1,Potency,[4],17.8 µM (active)
c1ccc(-c2cnn3cc(-c4ccc(OCCN5CCOCC5)cc4)cnc23)cc1,Potency,[4],15.8 µM (active)
same,Potency,[3],inactive
CC(=O)O[C@H]1CC(C)(C)CC2[C@]13CO[C@@]21CCC2[C@@]4(C)CC[C@H](O[C@@H]5OC[C@H](O[C@@H]6O[C@H](CO)[C@@H](O)[C@H](O)[C@H]6O[C@@H]6OC[C@@H](O)[C@H](O)[C@H]6O)[C@H](O)[C@H]5O[C@@H]5O[C@H](CO)[C@@H](O)[C@H](O)[C@H]5O)[C@@](C)(CO)C4CC[C@@]2(C)[C@]1(C)C[C@H]3O (stereo not given in full),"activity change, negative = cytotoxicity",[4],-11.7% [at 11.6 µM]
COC1C(O)C(OC2CCC3(C)C(CCC45CCC6C7(COC(=O)C7)OC4(O)C6(C)CCC35)C2)OC(C)C1OC1OC(CO)C(OC2OC(CO)C(O)C(O)C2O)C(O)C1O (stereo not given),"activity change, negative = cytotoxicity",[4],-3.24% [at 11.6 µM]
CC#C[C@@H](CC(=O)O)c1ccc(OCc2cccc(-c3ccc(C(F)(F)F)cc3)c2)cc1,Potency,[4],inactive
same,Potency,[3],inactive
same,Potency,[2],inactive
CCCCNc1ncc(C(=O)NCc2ccc(-n3ccnc3)cc2)c(NC2CCC(O)CC2)n1 (stereo not given),Potency,[4],inactive
C=C1C(=O)O[C@@H]2C3=C(C)CCC[C@]3(C)CC[C@@]12O,Potency,[4],inactive
CC(C)n1cnc2c(-c3cnc(N)nc3)nc(N3CCOCC3)nc21,Potency,[4],1.26 µM (active)
CC(=O)O[C@H]1[C@H](O)C[C@@]2(C)C(CC[C@]3(C)C2CC=C2C4CC(C)(C)CC[C@]4(C(=O)O)CC[C@]23C)C1(C)C (stereo not given in full),Potency,[4],11.2 µM (active)
CCCCC1CCN(CCCN2C(=O)CCc3ccccc32)CC1,Potency,[4],inactive
same,Potency,[3],inactive
same,Potency,[2],inactive
Cc1nc(-c2cn3c(n2)-c2ccc(-c4cnn(C(C)(C)C(N)=O)c4)cc2OCC3)n(C(C)C)n1,Potency,[4],0.631 µM (active)
same,Potency,[3],11.2 µM (active)
same,Potency,[2],inactive
COc1ccc(-c2ccccc2)cc1NS(=O)(=O)c1cc(Cl)cc(Cl)c1O,Potency,[4],inactive
O=C(NC1(c2ccccc2)CC1)c1c(CN2CCC(N3CCCCC3)CC2)c(-c2cccc(C(F)(F)F)c2)nc2cc(Br)ccc12,Potency,[4],inactive
same,Potency,[3],inactive
same,Potency,[2],inactive
C[C@@H]1O[C@@H](O[C@H]2[C@H](OC(=O)[C@]34CCC(C)(C)C[C@H]3C3=CCC5[C@@]6(C)C[C@H](O)[C@H](O[C@@H]7O[C@H](C(=O)O)[C@@H](O)[C@H](O)[C@H]7O)[C@@](C)(CO)C6[C@H](O)C[C@@]5(C)[C@]3(C)C[C@H]4O)O[C@@H](CO)[C@@H]2O)[C@H](O)[C@H](O)[C@H]1O[C@@H]1OC[C@@H](O)[C@H](O[C@H]2OC[C@](O)(CO)[C@H]2O)[C@H]1O (stereo not given in full),"activity change, negative = cytotoxicity",[4],-5.43% [at 6.55 µM]
same,"activity change, negative = cytotoxicity",[3],-13.8% [at 6.55 µM]
same,"activity change, negative = cytotoxicity",[2],-1.13% [at 6.55 µM]
C=C1CC2OC(=O)C(=C)C2C(OC(=O)/C(C)=C\C)CC2(C)OC1=CC2=O (stereo not given),Potency,[4],11.2 µM (active)
same,Potency,[3],11.2 µM (active)
same,Potency,[2],inactive
Cc1noc(C)c1-c1cc(O)cc(C(O)c2ccccc2)c1 (stereo not given),Potency,[4],15.8 µM (active)
same,Potency,[3],inactive
same,Potency,[2],inactive
COc1ccc(N(C(=O)Nc2c(C)cccc2C)c2cc(Nc3ccc(N4CCN(C)CC4)cc3)ncn2)c(OC)c1,Potency,[4],25.1 µM (active)
same,Potency,[3],12.6 µM (active)
same,Potency,[2],inactive
CC(C)=C1C[C@@]2(C)C(=CC1=O)CC[C@@H](OC(=O)/C(C)=C/CO)[C@@H]2C,Potency,[4],11.2 µM (active)
same,Potency,[3],inactive
same,Potency,[2],inactive
N#CSc1cc(SC#N)c(N)nc1N,"activity change, negative = cytotoxicity",[4],-0.394% [at 11.6 µM]
same,"activity change, negative = cytotoxicity",[3],-3.87% [at 11.6 µM]
O=C1C(Cc2ccc(O)cc2)N2C(=O)CCN(C(=O)NCc3ccccc3)C2CN1Cc1cccc2ccccc12 (stereo not given),Potency,[4],20 µM (active)
same,Potency,[3],7.94 µM (active)
CN(C)CCN(Cc1ccc(-c2ccc(CNCCc3ccccc3)cc2)cc1)C(=O)CCC1CCCC1,Potency,[4],15.8 µM (active)
O=C(Nc1ccc(N(Cc2ccsc2)C(=O)Cn2nnc3ccccc32)cc1)C1CC1,Potency,[4],inactive
same,Potency,[3],inactive
same,Potency,[2],inactive
Nc1nc(Nc2ccc3c(c2)CCC(N2CCCC2)CC3)nn1-c1cc2c(nn1)-c1ccccc1CCC2 (stereo not given),Potency,[4],7.08 µM (active)
same,Potency,[3],22.4 µM (active)
CNc1ccc([N+](=O)[O-])c(Nc2ccc3[nH]ncc3c2)n1,Potency,[4],inactive
O=C(O)CCc1nccc2c1[nH]c1ccccc12,Potency,[4],inactive
same,Potency,[3],inactive
same,Potency,[2],inactive
COc1ccc(Cl)c(Nc2ncnc3cc(OCC4CCN(C)CC4)c(OC)cc23)c1,Potency,[4],3.55 µM (active)
same,Potency,[3],3.16 µM (active)
same,Potency,[2],inactive
COC(=O)CC(O)CC(O)/C=C/c1c(C)ccc2c1C(OC(C)=O)CC(C)C2 (stereo not given),Potency,[4],inactive
same,Potency,[3],inactive
CCN(CC)CCCCCCNc1cc(OC)cc2c(C)ccnc12,Potency,[4],inactive
same,Potency,[3],inactive
COc1cc(O)c2c(c1)C1OC1C[C@H](O)[C@H](O)C(=O)/C=C\C[C@H](C)OC2=O (stereo not given in full),Potency,[4],inactive
same,Potency,[3],17.8 µM (active)
Nc1nccc(-c2c(-c3ccc(F)cc3)ncn2C2CCCCC2)n1,Potency,[4],inactive
CN(CC1COCCO1)S(=O)(=O)Nc1ccc2ccc3ncc(-c4cnn(C)c4)cc3c(=O)c2c1 (stereo not given),Potency,[4],15.8 µM (active)
C=CC(C)(O)CC/C=C(\C)C(=O)OC1C(O)C(CO)OC(OC(=O)C23CCC(C)(C)CC2C2=CCC4C5(C)CCC(OC6OC(COC7OCC(OC(C)=O)C(O)C7OC7OC(COC(C)=O)C(O)C(O)C7OC(C)=O)C(O)C(O)C6OC6OCC(O)C(O)C6O)C(C)(C)C5CCC4(C)C2(C)C(O)C3O)C1OC1OCC(OC2OCC(O)C(OC3OCC(O)C(O)C3O)C2O)C(O)C1O (stereo not given),"activity change, negative = cytotoxicity",[4],0.6% [at 6.55 µM]
same,"activity change, negative = cytotoxicity",[3],-26.1% [at 6.55 µM]
C=C1CC[C@@H]2[C@](C)(CO)[C@H](O)CC[C@@]2(C)[C@@H]1C/C=C1/C(=O)OCC1O (stereo not given in full),Potency,[4],inactive
COc1cc(CCC2=NN=C(NC(=O)c3ccc(N4C[C@@H](C)N[C@@H](C)C4)cc3)C2)cc(OC)c1,Potency,[4],12.6 µM (active)
same,Potency,[3],22.4 µM (active)
C/C=C(/C)C(=O)OC1CC(C)(C)CC2C3=CCC4C5(C)CCC(O[C@@H]6O[C@H](C(=O)O)[C@@H](O)[C@H](O)[C@H]6O[C@@H]6O[C@H](CO)[C@H](O)[C@H](O[C@@H]7OC[C@H](O)[C@H](O)[C@H]7O[C@@H]7O[C@H](CO)[C@@H](O)[C@H](O)[C@H]7O)[C@H]6O)C(C)(C)C5CCC4(C)C3(C)C(O)C(O)C12CO (stereo not given in full),"activity change, negative = cytotoxicity",[4],-5.71% [at 6.55 µM]
C=C[C@@]1(C)CCC2C(=CCC3[C@]2(C)CCC[C@@]3(C)C(=O)O)C1 (stereo not given in full),Potency,[4],inactive
same,Potency,[3],inactive
